# Results filed as inconclusive are left out. Where a call stands in place of a potency, no number is given. Active and inactive are the calls of the source. Calls follow the shape of the dose curve; as a rule, active = well fitted inhibition curve with a large enough effect; inconclusive = small, poorly fitted or top-dose-only effect; inactive = no such curve, though single readings can be large or run the other way.
# Assay: Counterscreen qHTS for Identification of Calcium Integrin Binding Protein 1 (CIB1) Competitor
# Procedure, shortened: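 Compounds (final up to 114 uM) preincubated 15 min at room temperature with 1 uM CIB1-GST in calcium-containing HEPES pH 7.4 buffer; 100 nM scrambled FITC peptide added, and fluorescence polarization (480/540) measured after another 15 min.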
# Potency is read from the fitted curve at half-maximal effect.
row,Structure (SMILES),Potency
1,O=S(=O)(c1ccc2nc(Cl)c(Cl)nc2c1)N1CCN(S(=O)(=O)c2c(F)cccc2F)CC1,inactive
2,CCOC(=O)c1nnc(N[S+](=O)([O-])c2ccc(NC(=O)Cc3ccc(Cl)c(Cl)c3)cc2)s1,inactive
3,COc1cc([C@H]2Oc3cc([C@H]4Oc5cc(O)cc(O)c5C(=O)[C@@H]4O)ccc3O[C@@H]2CO)ccc1O,inactive
4,C/C(=C\c1ccc2c(c1)OCO2)C1Nc2cccc3cccc(c23)N1,12.6 µM (active)
5,CC1CCC2(C1)N=C(Nc1nc3ccccc3o1)NC1=C2C(=O)CCC1 (stereo unspecified),inactive
6,CC(C)(C)OC(=O)CC(=O)NNC(=O)c1nc2ccccc2[nH]1,inactive
7,O=C1CCCC2=C1C1(CCOCC1)N=C(Nc1nc3ccccc3o1)N2,inactive
8,NC[C@@H](O)c1ccc(O)c(O)c1,inactive
9,CN(C)CCN1C(=O)c2cccc3cc(N)cc(c23)C1=O,inactive
10,CN1CCc2cccc3c2[C@H]1Cc1ccc(O)c(O)c1-3,inactive
11,O=C(Nc1ccc(S(=O)(=O)N2CCOCC2)cc1)c1cc(Cl)ccc1NS(=O)(=O)c1ccc(Cl)s1,inactive
12,CSc1cc2c(s1)c1cnn(Cc3cccc(N)c3)c(=O)c1n2C,inactive
13,NC(=O)C1CCN(c2ncc(Br)s2)CC1,39.8 µM (active)
14,N#Cc1ccc(N[S+](=O)([O-])c2ccc(Nc3nc(-c4ccccc4)cs3)cc2)cc1,44.7 µM (active)
15,O=[S+]([O-])(Nc1nccs1)c1ccc(NCc2cc(F)cc(Cl)c2O)cc1,inactive
16,COc1ccc2c(=O)n3nc(Nc4cccc(N5CCN(C)CC5)c4)sc3nc2c1,inactive
